For 40 molecules, growth results are on record in PubChem BioAssay (NCI).

Each structure is given as a SMILES string. “And” between values parts separate entries of the source, which are not always exact repeats. Equal entries are not always repeated. This is part of a sample that, as a whole, favours compounds with a hit. Of some 83,000 tested, about 20% had one in any assay.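 Results are percent growth after 48 hours of single-concentration exposure. 100 means growth as in untreated cells, lower positive values show inhibition; negative values down to -100 show cell death.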 The source made the active and inactive calls. Where a SMILES comes first, the peptide text is derived from it.

This assay has as its system EKVX NSCLC. Nature of the assay: NCI-60 one-dose screen, 48 h (100 = growth as untreated, 0 = no growth, -100 = all killed). The following applies: 10 µM. On the procedure: Growth inhibition of the EKVX human Non-Small Cell Lung tumor cell line is measured as a screen for anti-cancer activity. Cells are grown in 96 well plates and exposed to the test compound for 48 hours. Compounds are tested at a single concentration, which is 10^-5 M for most compounds. The reported endpoint is percent growth (GI% or GIPRCNT), where numbers from 0 - 100% represent growth inhibition, and numbers from -100% - 0 represent cell death. For example, a value of 40 represents 60% growth inhibition. A value of 0 means no net growth occurred over the course of the experiment. A value of -40 indicates 40% of cells at the beginning of the experiment died by the end of the experiment. A value of -100 means all cells are dead at the end of the experiment.
NCI-60 Human Tumor Cell Lines Screen was performed using the standard one-dose NCI protocol, which is described in more detail at https://dtp.cancer.gov/discovery_development/nci-60/default.htm.
Compounds with GIPRCNT values below 10 were considered active. Activity score was based on GIPRCNT using the following formula: […]
Score is 0 for GIPRCNT values of 100 or above, 50 for GIPRCNT values of 0, and 100 for GIPRCNT values of -100.
For `c1ccc(-c2nc3ccccc3s2)cc1`, the growth was 85.5% (inactive).

For the molecule `CCCCCCCCCCCCCCCCC(C(=O)O)C(O)(CC(=O)O)C(=O)O` (stereo not given), the growth was 38.2% (inactive). `CC(C)(O)C(=O)O`: the growth is 94% (inactive). For `O=C(O)/C=C\C(=O)Nc1cccc2ccccc12`, the growth was 65.1% (inactive) and 112% (inactive). With `O=C1OC(C(O)C(O)CO)C(O)=C1O` (stereo not given) the figure was 110% (inactive) and 99.5% (inactive); with `Nc1nc(N)c2[nH]cnc2n1`, 97.5% (inactive); with `COc1ccc(Nc2ccc3ccccc3c2)cc1`, 92.8% (inactive).

`NC1CCC(C(=O)O)CC1` (stereo not given): the growth was 103% (inactive) and 105% (inactive). The result for `CC(C)NC(=O)N/C=C(\C#N)C(N)=O` reads 97.2% (inactive). Consider `C#CCOC(=O)Nc1ccccc1`, for which the growth was 99.1% (inactive). With `CC1CCC2(OC1)OC1CC3C4CC=C5CC(O)CCC5(C)C4CCC3(C)C1C2C` (stereo not given) the figure was 96.6% (inactive); with `Cc1ccc(S(=O)(=O)c2ccccc2)cc1`, 76.7% (inactive); with `CC1CCC(C(C)C)C(NNC(N)=O)C1` (stereo not given), 101% (inactive). With `NC(Cc1ccccc1)C(=O)NC(Cc1ccccc1)C(=O)O` (stereo not drawn) (H-Phe-Phe-OH; configuration not given here) the figure was 98% (inactive); with `O=C1c2c(O)ccc(O)c2C(=O)c2c(NCCNCCO)ccc(NCCNCCO)c21`, -17.7% (active) and -29.5% (active).

Regarding `CC[C@H](CC[C@@H](C)[C@H]1CC[C@H]2[C@@H]3CC=C4C[C@@H](O)CC[C@]4(C)[C@H]3CC[C@]12C)C(C)C`, the growth is 102% (inactive) and 107% (inactive). The result for `CCc1cc(C)cc(O)c1` reads 101% (inactive). As to `COc1ccc2cc1Oc1ccc(cc1)C[C@H]1c3cc(c(OC)cc3CCN1C)Oc1c(OC)c(OC)cc3c1[C@H](C2)N(C)CC3`, the growth is 80.5% (inactive). Consider `O=C1C=C(Nc2ccccc2)c2ccccc2C1=O`, for which the growth was 99.8% (inactive). For `CC(=O)Nc1ccc(S(N)(=O)=O)cc1`, the growth is 102% (inactive). The result for `CC1CCC2(C(=O)O)CCC3(C)C(=CCC4C5(C)CCC(O)C(C)(C)C5CCC43C)C2C1C` (stereo not given) reads 74% (inactive) and 70.8% (inactive).

In the case of `O=[N+]([O-])c1cccc(SSc2cccc([N+](=O)[O-])c2)c1`, the growth is 106% (inactive).

For the molecule `NC(Cc1c[nH]c2ccccc12)C(=O)O` (stereo not given), the growth is 93.1% (inactive) and 101% (inactive). For `Cl`, the growth was 100% (inactive).

As to `Cc1cc2ccccc2cn1`, the growth was 93% (inactive). The result for `CC1=C/C(O)CC(=O)Cc2nc(co2)C(=O)N2CCC=C2C(=O)OC(C(C)C)C(C)/C=C\C(=O)NC/C=C\1` (stereo not given) reads 90.2% (inactive); that for `CC(C)C(C)(C)c1ccc(O)cc1`, 107% (inactive); that for `Nc1ncnc2c1ncn2C1OC(COP(=O)(O)O)C(O)C1O` (stereo not given), 113% (inactive). Consider `CCCCCCCCCCCCCCCc1ccc(N)c(OC2OC(CO)C(O)C(O)C2O)c1` (stereo not given), for which the growth is 81.6% (inactive). `NN1CCOC(c2ccccc2)C1` (stereo not given): the growth is 115% (inactive). The result for `CC1(C)COC(=S)N1` reads 94.1% (inactive); that for `O=C(Cc1ccccc1)c1ccc(O)c(Cl)c1`, 66.1% (inactive); that for `O=c1[nH]cnc2c1ncn2C1OC(CO)C(O)C1O` (stereo not given), 123% (inactive) and 107% (inactive) and 93.1% (inactive). With `CCN(CCNS(C)(=O)=O)c1ccc(N)c(C)c1` the figure was 88.9% (inactive). As for `Cc1cc(-c2ccc(N=Nc3ccc4c(S(=O)(=O)O)cc(S(=O)(=O)O)c(N)c4c3O)c(C)c2)ccc1N=Nc1ccc2c(S(=O)(=O)O)cc(S(=O)(=O)O)c(N)c2c1O`, the growth is 86.6% (inactive). With `N#CC(C#N)N=Nc1ccc(Cl)cc1` the figure was 77% (inactive). With `CCCCOc1ccc(Nc2cc(Cl)ccc2C(=O)O)cn1` the figure was 101% (inactive) and 98.6% (inactive); with `CC(C)NCC(O)c1ccc(O)c(O)c1` (stereo not given), 104% (inactive) and 85% (inactive) and 91.2% (inactive). The result for `O=C1CSC2=NCCN12` reads 99% (inactive) and 64.7% (inactive). In the case of `CC(=O)OCC1OC(OC(C)=O)C(OC(C)=O)C(OC(C)=O)C1OC(C)=O` (stereo not given), the growth was 99.7% (inactive).
